Rows were chosen to be rich in hits. Some 4.5% of all compounds tested hit in one or more screens of this group.
Mdm2 MdmX PPI = human Mdm2/MdmX binding inhibition. SaOS-2 split-luciferase Mdm2/MdmX complementation, luminescence. inhibition, % at 8 µM. 330,000 tested, 3% active. AID 485346;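 active = inhibition of at least 50% at 8 µM in the primary screen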
Target sequence (O15151 whole entry, looked up): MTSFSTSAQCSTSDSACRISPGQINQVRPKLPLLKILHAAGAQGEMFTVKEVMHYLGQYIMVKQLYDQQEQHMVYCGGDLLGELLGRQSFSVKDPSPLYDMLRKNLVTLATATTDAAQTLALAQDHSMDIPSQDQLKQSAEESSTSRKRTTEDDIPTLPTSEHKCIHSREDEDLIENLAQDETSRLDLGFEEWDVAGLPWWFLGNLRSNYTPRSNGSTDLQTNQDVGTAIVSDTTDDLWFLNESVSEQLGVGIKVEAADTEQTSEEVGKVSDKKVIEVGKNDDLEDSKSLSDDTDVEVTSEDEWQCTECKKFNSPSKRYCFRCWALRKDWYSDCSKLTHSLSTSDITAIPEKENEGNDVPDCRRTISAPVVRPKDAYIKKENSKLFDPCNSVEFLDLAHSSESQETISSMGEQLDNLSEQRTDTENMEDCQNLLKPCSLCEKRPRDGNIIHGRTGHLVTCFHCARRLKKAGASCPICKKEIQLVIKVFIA
Target sequence (Q00987 whole entry, looked up): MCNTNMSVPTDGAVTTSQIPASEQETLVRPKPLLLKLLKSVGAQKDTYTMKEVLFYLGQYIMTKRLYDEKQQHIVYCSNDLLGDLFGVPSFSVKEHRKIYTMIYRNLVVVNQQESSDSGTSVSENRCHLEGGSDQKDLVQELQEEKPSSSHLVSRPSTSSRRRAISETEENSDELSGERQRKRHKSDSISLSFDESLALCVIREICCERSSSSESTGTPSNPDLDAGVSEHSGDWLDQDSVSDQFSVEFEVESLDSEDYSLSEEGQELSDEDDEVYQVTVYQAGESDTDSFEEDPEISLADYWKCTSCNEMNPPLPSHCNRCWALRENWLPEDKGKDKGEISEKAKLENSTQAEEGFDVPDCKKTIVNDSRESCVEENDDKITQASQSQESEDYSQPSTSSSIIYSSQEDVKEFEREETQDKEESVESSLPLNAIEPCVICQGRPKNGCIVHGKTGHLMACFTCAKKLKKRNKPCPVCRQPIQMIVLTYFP
Jurkat NFkB inh = inhibitors of the PMA/ionomycin-induced NF-kB reporter in Jurkat cells. AID 435003. inhibition, % at 4 µM. PMA/ionomycin-induced NF-kB luciferase reporter, luminescence. 330,000 tested, 0.53% active; in the data active = inhibition above about 50%
697 NFkB inh = lowers PMA/ionomycin-induced NF-kB signal in 697 B cells; 697 B-cell NF-kB luciferase reporter, 16 h; inhibition, % at 4 µM; 330,000 tested, 0.33% active; in the data active = inhibition above about 35%
aSyn 5UTR inh = MLPCN primary screen, SNCA 5' untranslated region; alpha-synuclein 5'UTR reporter, inhibitor activity; inhibition, % (tested at 7.5 µM); 300,000 tested, 0.82% active; AID 1813; in the data active = inhibition above about 60%;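 note: H4 neuroglioblastoma cells stably carrying SNCA 5'UTR luciferase fusion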
CSC inhib = cancer stem cell inhibition; cancer stem cell-like cells viability, luminescence; inhibition, % at 7.5 µM; 300,000 tested, 1.1% active; AID 2717; in the data active = inhibition above about 75%; tested in HMLE shEcad cells
Gli-Sufu antag = blocks Gli-Sufu signaling in a luciferase reporter; 340,000 tested, 0.74% active; Sufu-KO-LIGHT fibroblasts, Gli luciferase reporter luminescence; inhibition, % at 5 µM;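 active = inhibition above about 55%, limit read from the data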
Jurkat NFkB conf = inhibitors of the PMA/ionomycin-induced NF-kB reporter in Jurkat cells, retest | shares compounds with Jurkat NFkB inh | Jurkat NF-kB luciferase, 16 h | inhibition, % at 4 µM | 2,700 tested, 27% active;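 active = inhibition reaching about 45% at 4 µM in either replicate, limit read from the data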
697 NFkB conf = lowers PMA/ionomycin-induced NF-kB signal in 697 B cells | inhibition, % at 4 µM | 2,000 tested, 35% active | 697 B-cell NF-kB luciferase, 16 h | shares compounds with 697 NFkB inh | AID 449746; in the data active = inhibition mostly above about 28%, no sharp cut-off; inactive = mostly below about 22%
Mdm2 MdmX conf = human Mdm2/MdmX binding inhibition, confirmed | shares compounds with Mdm2 MdmX PPI | luminescent assay | inhibition, % at 8 µM | 10,000 tested, 55% active; in the data active = inhibition above about 40%
Full FLuc ctr = counter-screen for Mdm2/MdmX inhibitors: full-length luciferase; shares compounds with Mdm2 MdmX PPI; inhibition, % at 8 µM; 6,200 tested, 77% active; SaOS-2 full-length luciferase counterscreen, luminescence;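 active = mean inhibition at 8 µM reaching about 37%, which flags the compound as non-specific, limit read from the data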;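 note: p53-null SaOS-2 cells with luciferase driven by a doxycycline-inducible promoter; compound on cells about two nights before reading with doxycycline added after day one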
Large screens that a line does not name were inactive (follow-up assays come after a bar, where shown).

CCC1CCCCN1CCCNC(=O)C1CCN(Cc2nc(-c3ccc(Cl)cc3)oc2C)CC1 (stereo not drawn)	Mdm2 MdmX PPI 98, Jurkat NFkB inh 56 | Jurkat NFkB conf inactive | Mdm2 MdmX conf 96 | Full FLuc ctr 60
Cn1c(=O)c2c(SCC(=O)N3CCOCC3)nc(-c3ccccc3Cl)nc2n(C)c1=O	none
Cc1ccccc1OCCn1c(=O)oc2ccccc21	none (no result: CSC inhib)
Cc1nc(NCc2ccco2)c2c(C)c(C)sc2n1	Mdm2 MdmX PPI 100, Jurkat NFkB inh 70, CSC inhib 98 | Jurkat NFkB conf 58 | 697 NFkB conf inactive | Mdm2 MdmX conf 96 | Full FLuc ctr 54
COc1cc(-c2noc(C)c2/C=C/c2cccc([N+](=O)[O-])c2)cc(OC)c1OC	Mdm2 MdmX PPI 79, Jurkat NFkB inh 62, aSyn 5UTR inh 69 | Jurkat NFkB conf 51 | Mdm2 MdmX conf 75 | Full FLuc ctr 84
Cc1cc(C(=O)CN2C(=O)c3ccccc3S2(=O)=O)c(C)n1-c1ccccc1	Mdm2 MdmX PPI 57, Jurkat NFkB inh 66, aSyn 5UTR inh 120 | Jurkat NFkB conf inactive | Mdm2 MdmX conf inactive
C(=N\Nc1ccccn1)/c1ccc2c(c1)OCCO2	none | Jurkat NFkB conf inactive
CCCC(=O)N(Cc1cc(=O)[nH]c2ccccc12)c1cccc(C)c1	none
CCCCCCN(C(=O)CCCCCN1C(=O)NC(c2ccc([N+](=O)[O-])cc2)C(C(=O)OCc2ccccc2)=C1C)C(C(=O)NCCCC)c1ccc(OCC(=O)OC)c(C(=O)OC)c1 (stereo not drawn)	none (no result: Gli-Sufu antag)
Cc1ccc2nc(N(CCN3CCOCC3)C(=O)CCS(=O)(=O)c3ccccc3)sc2c1	none
COc1ccc(C2NC(=O)CCC2[N+](=O)[O-])c(OC)c1OC (stereo not drawn)	none
CC(=O)c1ccc2c(c1)C1C=CCC1C(c1cc3c(cc1Br)OCO3)N2 (stereo not drawn)	Mdm2 MdmX PPI 67, Jurkat NFkB inh 80 | Jurkat NFkB conf inactive | Mdm2 MdmX conf 47 | Full FLuc ctr 57
COc1nc(-c2cccs2)cc(-c2ccc(C)cc2)c1C#N	Mdm2 MdmX PPI 52, Jurkat NFkB inh 57 | Jurkat NFkB conf inactive | Mdm2 MdmX conf 55 | Full FLuc ctr 67
COc1ccc(S(=O)(=O)N2CCCCCC2)cc1C(=O)N1CCN(c2ccccc2O)CC1	none
Cc1cc(N2CCOCC2)n2ncc(-c3ccc(Cl)cc3)c2n1	Mdm2 MdmX PPI 62 (no result: aSyn 5UTR inh) | Jurkat NFkB conf inactive | 697 NFkB conf inactive | Mdm2 MdmX conf 74 | Full FLuc ctr 195
O=C(N/N=C/c1c(O)ccc2ccccc12)c1cccc(C(F)(F)F)c1	Mdm2 MdmX PPI 74, Jurkat NFkB inh 52, aSyn 5UTR inh 111, Gli-Sufu antag 60 (no result: CSC inhib) | Jurkat NFkB conf 74 | Mdm2 MdmX conf 81 | Full FLuc ctr inactive
CC(C)CC(C)N1CCC(n2nccc2NC(=O)CCc2ccccc2)CC1 (stereo not drawn)	none
CC(C)(C)C(=O)/C(=C\c1ccc([N+](=O)[O-])cc1)n1cncn1	Mdm2 MdmX PPI 99, Jurkat NFkB inh 76, 697 NFkB inh 44, CSC inhib 119 (no result: Gli-Sufu antag) | Jurkat NFkB conf 57 | 697 NFkB conf 50 | Mdm2 MdmX conf 100 | Full FLuc ctr inactive
CCCOc1ccc(N2C(=O)CC(N(CCc3ccc(OC)cc3)C(=O)c3ccccc3)C2=O)cc1 (stereo not drawn)	none
C#CC(=O)N(c1cccc(OC)c1)C(C(=O)NC1CCCC1)c1cccs1 (stereo not drawn)	Mdm2 MdmX PPI 97, Jurkat NFkB inh 99, 697 NFkB inh 103, aSyn 5UTR inh 92 | Jurkat NFkB conf 94 | 697 NFkB conf 100 | Mdm2 MdmX conf 100 | Full FLuc ctr 52
CC(C)c1ccc(C2C3=C(COC3=O)Nc3cc4c(cc32)OCO4)cc1 (stereo not drawn)	Mdm2 MdmX PPI 76, Jurkat NFkB inh 70, aSyn 5UTR inh 123 | Jurkat NFkB conf inactive | Mdm2 MdmX conf 62 | Full FLuc ctr 94
C=CCn1c(C)cc(C(=O)CN2C(=O)c3ccccc3S2(=O)=O)c1C	Mdm2 MdmX PPI 74, Jurkat NFkB inh 89, 697 NFkB inh 66, Gli-Sufu antag 89 (no result: aSyn 5UTR inh) | Jurkat NFkB conf 49 | 697 NFkB conf 45 | Mdm2 MdmX conf 79 | Full FLuc ctr 53
Cc1ccc(/C=N/NC(=O)c2c(C)nc3ccc(Br)cn23)cc1	Mdm2 MdmX PPI 50, Jurkat NFkB inh 50, aSyn 5UTR inh 80 | Jurkat NFkB conf 53 | Mdm2 MdmX conf 55 | Full FLuc ctr 53
CCCCC(NC(=O)c1ccc(C#N)cc1)C(=O)NCCC (stereo not drawn)	none (no result: aSyn 5UTR inh)
O=C(NC(=S)Nc1nc2c(s1)CCCC2)c1ccc(C(=O)c2ccccc2)cc1	none
CN(CCC#N)C(=O)COC(=O)c1ccc2c(c1)C(=O)N(C1CCCCC1)C2=O	none
COc1ccc(C2(C(=O)Nc3ccc(C)cc3)CCOCC2)cc1	none
C#CC(=O)N(c1ccc(OC)c(OC)c1)C(C(=O)NC1CCCC1)c1cccs1 (stereo not drawn)	Mdm2 MdmX PPI 99, Jurkat NFkB inh 100, 697 NFkB inh 101, Gli-Sufu antag 70 | Jurkat NFkB conf 85 | 697 NFkB conf 102 | Mdm2 MdmX conf 100 | Full FLuc ctr 53
O=C(CN1CCOCC1)Nc1nc2cc([N+](=O)[O-])ccc2s1	none
CCCC(=O)NC(C)c1nc2ccccc2n1C(C)C (stereo not drawn)	none
Cc1nc(NC2=NCN(CCCN3CCOCC3)CN2)nc2c(C)cccc12	Mdm2 MdmX PPI 97, Jurkat NFkB inh 64 (no result: aSyn 5UTR inh) | Jurkat NFkB conf inactive | Mdm2 MdmX conf 96 | Full FLuc ctr inactive
Cc1ccc(N=Nc2c(N)nn(-c3ccccc3)c2N)cc1	none | 697 NFkB conf inactive
COc1ccc2[nH]c3c(C)c4ccncc4c(C)c3c2c1	Mdm2 MdmX PPI 100, Jurkat NFkB inh 52, aSyn 5UTR inh 109 | Jurkat NFkB conf inactive | Mdm2 MdmX conf 92 | Full FLuc ctr inactive
Cn1c2c(c(=O)n(C)c1=O)C(C(F)(F)F)(C(F)(F)F)N=C(c1ccc(Cl)cc1)N2	Mdm2 MdmX PPI 94, Jurkat NFkB inh 71, 697 NFkB inh 97, aSyn 5UTR inh 99, Gli-Sufu antag 88 (no result: CSC inhib) | Jurkat NFkB conf 86 | 697 NFkB conf inactive | Mdm2 MdmX conf 90 | Full FLuc ctr 52
Cc1ccc(/C=N/NC(=O)C2COc3ccccc3O2)s1 (stereo not drawn)	Mdm2 MdmX PPI 53, Jurkat NFkB inh 59 | Jurkat NFkB conf 48 | Mdm2 MdmX conf 76 | Full FLuc ctr 57

Screens from PubChem BioAssay.
